# Screens deposited in PubChem BioAssay by The Scripps Research Institute Molecular Screening Center.
# A selection: hits, their analogues and other compounds. The true share with any hit is near 0.84%.
# SRC2 TRFRET art: TR-FRET artefact, counter-screen to PPARgamma/SRC-2 agonist assay; TR-FRET ratio at 8 µM; 0.4% of 200,000 active; hits give high values; in the data active means TR-FRET ratio above about 2000
# SRC3 TRFRET art: counter-screen for PPARgamma SRC-3 recruitment agonists: TR-FRET artefact; PPARgamma/SRC-3 format; hits give high values; TR-FRET ratio at 8 µM; 0.39% of 99,000 active; in the data active means TR-FRET ratio above about 2000
# PPARg SRC1 recr: promotes SRC-1 coactivator recruitment by human PPARgamma. P37231. AID 631. PPARgamma-SRC-1 coactivator recruitment biochemical assay. activation, % at 8 µM. 0.41% of 200,000 active; in the data active means activation above about 19%
# Target sequence (P37231 whole entry, looked up): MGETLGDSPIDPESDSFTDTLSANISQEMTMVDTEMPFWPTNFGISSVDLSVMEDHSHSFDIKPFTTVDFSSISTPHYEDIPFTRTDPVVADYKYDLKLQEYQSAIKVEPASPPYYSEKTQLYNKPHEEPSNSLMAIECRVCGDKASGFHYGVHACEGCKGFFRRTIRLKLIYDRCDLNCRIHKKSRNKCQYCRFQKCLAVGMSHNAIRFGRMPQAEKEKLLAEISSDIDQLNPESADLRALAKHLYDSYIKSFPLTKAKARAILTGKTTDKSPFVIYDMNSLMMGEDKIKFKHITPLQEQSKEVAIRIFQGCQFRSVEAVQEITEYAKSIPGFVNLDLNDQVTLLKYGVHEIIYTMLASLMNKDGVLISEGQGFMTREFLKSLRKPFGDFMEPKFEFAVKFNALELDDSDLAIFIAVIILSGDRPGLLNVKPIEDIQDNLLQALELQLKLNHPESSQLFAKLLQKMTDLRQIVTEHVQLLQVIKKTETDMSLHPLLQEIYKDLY
# PPARg SRC3 recr: agonists of human PPARgamma SRC-3 coactivator recruitment | AID 731 | 0.26% of 200,000 active | biochemical PPARgamma/SRC-3 coactivator recruitment assay | activation, % at 8 µM; in the data active means activation above about 23%
# PPARg SRC-2 ag: promotes SRC-2 coactivator recruitment by human PPARgamma | activation, % at 8 µM | P37231 | AID 1032 | 0.34% of 200,000 active | PPARgamma LBD-SRC-2 recruitment, biochemical
# SRC1 TRFRET art: counter-screen for PPARgamma SRC-1 recruitment agonists: TR-FRET artefact. 0.34% of 99,000 active. TR-FRET detection artefact counter-screen, emission ratio; hits give high values. TR-FRET ratio at 8 µM; in the data active means TR-FRET ratio above about 2300
# PPARg SRC2 ag: human PPARgamma SRC-2 recruitment agonism, confirmation; shares compounds with PPARg SRC3 recr; biochemical SRC-2 recruitment by PPARgamma; activation, % at 8 µM; 52% of 790 active
# PPARg SRC1 conf: confirmation of agonists of SRC-1 recruitment by human PPARgamma. shares compounds with PPARg SRC3 recr. PPARgamma–SRC-1 coactivator recruitment biochemical assay. 43% of 790 active. activation, % at 8 µM; in the data active means activation above about 20%
# PPARg SRC3 ag: confirmation of agonists of SRC-3 recruitment by human PPARgamma; shares compounds with PPARg SRC3 recr; 29% of 790 active; activation, % at 8 µM; biochemical PPARgamma-SRC-3 coactivator recruitment, agonist mode; in the data active means activation above about 24%
# A number is an active result; 0 = inactive; - = no result given. Unless noted, no stated cut-off is given here; in the data, active means activation above about 22%; inactive means the rest.
SMILES,SRC2 TRFRET art,SRC3 TRFRET art,PPARg SRC1 recr,PPARg SRC3 recr,PPARg SRC-2 ag,SRC1 TRFRET art,PPARg SRC2 ag,PPARg SRC1 conf,PPARg SRC3 ag
O=C(CS(=O)(=O)Cc1ccccc1)Nc1ccc(S(=O)(=O)N2CCOCC2)cc1,0,0,0,0,0,0,-,-,-
COc1cccc(CNC(=O)CSc2cc(=O)n(C)c3ccccc23)c1,2371,0,42,0,23,2682,36,25,24
COc1ccc(CCC(=O)Nc2c(C)n(C)n(-c3ccccc3)c2=O)cc1,0,0,0,0,0,0,-,-,-
CN(C)c1ccc(N=C/C=C2/N(C)c3ccccc3C2(C)C)cc1,2099,2085,27.9,0,31.7,0,0,0,0
COc1ccc(C(=O)Nc2nc3ccc4nc(C)sc4c3s2)cc1,0,-,67,56,0,-,45,29,27
CNC(=S)N1N=C(c2ccc(C)cc2)CC1c1ccc(OC)cc1 (stereo unspecified),0,-,0,0,0,-,-,-,-
Cc1cc(C(=O)OCC(=O)c2ccc3c(c2)OCCO3)c(C)o1,0,-,0,0,0,-,-,-,-
COc1ccc(N(CN2C(=O)C3CC=CCC3C2=O)C(=O)c2ccco2)cc1 (stereo unspecified),0,-,19,0,0,-,0,0,0
CCc1ccc2[nH]c3nc(SCc4nnc(-c5ccc(C)cc5)o4)nnc3c2c1,0,-,0,0,0,-,-,-,-
CN1CCN(C(=O)CCCOc2cc(=O)n(C)c3ccccc23)CC1,0,-,0,0,0,-,-,-,-
Cn1c(=O)cc(SCC(=O)NCCC2=CCCCC2)c2ccccc21,0,0,0,0,0,0,-,-,-
COc1ccc(C(=O)NCc2nnc(SCC(=O)Nc3nc4ccc(C)cc4s3)o2)cc1OC,0,0,0,0,0,0,-,-,-
CCc1nnc(NC(=O)CSc2nc3cccnc3n2Cc2ccccc2)s1,0,-,0,0,0,-,-,-,-
O=C(CSc1ncnc2c1oc1ccccc12)NCc1ccc(F)cc1,3344,-,58,63,71,-,48,34,29
Cc1nc2ccc3nc(NC(=O)c4ccco4)sc3c2s1,0,-,23,0,0,-,0,0,0
Cc1ccc(-n2c(-c3cccc(C)c3)n[nH]c2=S)cc1,1998,-,20,36,32,-,30,22,0
CCn1c(=O)cc(OCC(=O)N2CCCC2)c2ccccc21,0,-,0,0,0,-,-,-,-
CCOC(=O)C1CCN(C(=O)Cc2c(C(=O)O)n(C)c3ccccc23)CC1,0,-,0,0,0,-,-,-,-
COc1ccc(CC(=O)NCc2nnc(SCCOc3ccccc3)n2C)cc1,0,-,19,0,0,-,0,0,0
O=C(Nc1ccccc1)c1ccc(-c2ccccc2)s1,2178,2060,39,0,39,2787,44,35,26
O=C(O)C(Cc1ccccc1)n1c(=S)[nH]c2ccccc2c1=O (stereo unspecified),0,0,0,0,0,0,-,-,-
CCOc1ccc(/C(O)=C2\C(=O)C(=O)N(c3cc(C)on3)C2c2ccccc2OC)cc1 (stereo unspecified),2300,-,27,42,34,-,36,31,0
Cc1ccc(/C=N/Nc2ccc3ccccc3n2)o1,0,0,22,0,0,0,0,0,0
Cc1ccc(-n2c(=S)[nH]c3c(oc4ccccc43)c2=O)cc1C,0,0,0,0,0,0,-,-,-
CC12CCC(C(=O)N(CSC(=S)N/N=C\c3ccccc3O)C1=O)C2(C)C (stereo unspecified),0,-,0,43,30,-,46,43,25
O=C(Oc1c(Br)cc(Br)c2cccnc12)N1CCCCC1,0,0,29,0,0,0,0,0,0
O=c1c(Cl)nc2cc(Cl)ccc2n1CCNc1ncc(C(F)(F)F)cc1Cl,0,-,32,0,0,-,-,-,-
CCOC(=O)CSc1ncc(-c2ccc([N+](=O)[O-])cc2)[nH]1,0,0,0,0,0,0,-,-,-
CCOC(=O)c1c(NC(=O)COc2ncnc3ccccc23)sc(C(C)=O)c1C,0,0,0,0,25,0,0,0,0
